Data: PubChem BioAssay (Tox21)
Where “and” joins values, the source holds several entries; their conditions need not be identical. Identical values can stand only once. A number with no mark means an inactive call. Results filed as inconclusive are left out. Entries that show only a call come without a potency. Calls of active or inactive are those of the source. Unless noted, calls come from the whole dose curve; as a rule, active = well fitted curve in the direction sought with a large enough effect in the repeat runs; inconclusive = weak or mixed curves; inactive = no such curve, though single readings can be large; an effect the other way counts as inactive or inconclusive.

Legend:
[1] = qHTS assay to identify small molecule antagonists of the estrogen related receptor (ERR) signaling pathway from Tox21 library - cell viability counter screen (AID 1224834); note: nearly all actives have a fitted effect of over 30% in size; note: potency is the fitted concentration of half-maximal effect
Method in brief: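 In this quantitative HTS format, ERR cells receive compounds in DMSO and are incubated for 17.5 h at 37 C. Live-cell protease activity is then detected with CellTiter-Fluor.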

[2] = qHTS assay to identify small molecule agonists of the constitutive androstane receptor (CAR) signaling pathway - cell viability counter screen (AID 1224836); note: nearly all actives have a fitted effect of over 45% in size; note: potency is the fitted concentration of half-maximal effect
Method in brief: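 Fluorescence from CellTiter-Fluor indicates live cells after 23 h exposure. The human hepatoma line expresses hCAR and a CYP2B6-2.2kb reporter. Incubation medium contains 0.75 uM PK11195 (final).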

[3] = qHTS assay to identify small molecule antagonists of the constitutive androstane receptor (CAR) signaling pathway - cell viability counter screen (AID 1224837); note: nearly all actives have a fitted effect of over 45% in size; note: potency is the fitted concentration of half-maximal effect
Method in brief: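 In quantitative HTS format, compounds at 15 concentrations were applied to HepG2 cells double-transfected with hCAR and CYP2B6-2.2kb under 50 nM CITCO stimulation; live-cell protease activity was read after 23 hr via CellTiter-Fluor.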

[4] = biological target: Nuclear receptor subfamily 1 group I member 3 (Homo sapiens) (UniProt Q14994); experiment: qHTS assay to identify small molecule antagonists of the constitutive androstane receptor (CAR) signaling pathway (AID 1224838); note: nearly all actives have a fitted effect of over 40% in size
Method in brief: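 CITCO-stimulated (50 nM final) HepG2 cells stably transfected with hCAR and CYP2B6-2.2kb luciferase were exposed to compounds at 15 concentrations for 24 h at 37 C/5% CO2. A luciferase reagent was added and luminescence recorded after 30 min.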

[5] = biological target: Nuclear receptor subfamily 1 group I member 3 (Homo sapiens) (UniProt Q14994); experiment: qHTS assay to identify small molecule agonists of the constitutive androstane receptor (CAR) signaling pathway (AID 1224839);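 note: HepG2 cells stably carrying human CAR and a CYP2B6 luciferase reporter; nearly all actives have a fitted effect of over 15% in size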
Method in brief: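 Stable hCAR/CYP2B6-2.2kb HepG2 line in DMEM with 10% FBS; compounds (15 concentrations) and 0.75 uM PK11195 final, 24 h at 37 C/5% CO2, then ONE-Glo luminescence after 30 min.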

[6] = qHTS assay to identify small molecule antagonists of the estrogen related receptor signaling pathway with the pleiotropic PPARgamma coactivator (PGC) from Tox21 10K library - cell viability counter screen (AID 1224840; active = well fitted cell-killing curve with a large enough effect in the repeat runs, not every such curve was filed as active; note: nearly all actives have a fitted effect of over 40% in size; note: potency is the fitted concentration of half-maximal effect)
Method in brief: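 Viability counter screen, PGC/ERR cells: 17.5 h compound exposure at 37 C, CellTiter-Fluor fluorescence endpoint.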

[7] = biological target: Thyrotropin receptor (Homo sapiens) (UniProt P16473); experiment: qHTS assay to identify small molecule agonists of the thyroid stimulating hormone receptor (TSHR) signaling pathway (AID 1224843; calls by dose curve; note: nearly all actives have a fitted effect of over 45% in size)
Method in brief: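 Compounds are titrated over 15 concentrations, in triplicate, onto TSHR-HEK293 cells seeded at 800/well. Plates sit 30 min at room temperature before cAMP-d2 and anti-cAMP cryptate are added; signal is read after a further hour.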

[8] = qHTS assay to identify small molecule agonists of the hypoxia (HIF-1) signaling pathway - cell viability counter screen (AID 1224844; calls by dose curve; note: nearly all actives have a fitted effect of over 50% in size)
Method in brief: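 Same wells as the HIF-1 reporter screen; ME-180 cells carrying HRE-bla, 17 hr treatment at 37C; CellTiter-Glo luminescence read after 30 min at room temperature.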

[9] = qHTS assay to identify small molecule agonists of H2AX (AID 1224845; active = well fitted activation curve with a large enough effect in the signal ratio in the repeat runs, not every such curve was filed as active; the % refers to the signal ratio)
Method in brief: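 Wild-type CHO-K1 cells plated overnight, then exposed 3 hr at 37C to compounds at 15 concentrations (0.76% DMSO). Lysed, then HTRF anti-pH2AX(S139)-cryptate/anti-H2AX-d2 detection after 24 hr at room temperature; emissions 665 and 620 nm.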

[10] = qHTS assay to identify small molecule agonists of the hypoxia (HIF-1) signaling pathway (AID 1224846; active = well fitted activation curve with a large enough effect in the signal ratio in the repeat runs, not every such curve was filed as active; the % refers to the signal ratio)
Method in brief: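 In ME-180 cells bearing an HRE-bla construct, 17 h treatment with DMSO-dissolved compounds at 37C was followed by CCF4-AM loading to quantify reporter induction.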

[11] = qHTS assay to identify small molecule agonists of H2AX - cell viability counter screen (AID 1224847; calls by dose curve; note: top concentration of the series differs between compounds; nearly all actives have a fitted effect of over 30% in size)
Method in brief: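 Viability of CHO-K1 (wild type) cells after 3 hr compound exposure was measured by CellTiter-Glo luminescence.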

[12] = qHTS RealTime-Glo MT Cell Viability Assay in HepG2 cells - 24 hour (AID 1224867); note: nearly all actives have a fitted effect of over 50% in size
Method in brief: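 Tox21 10K library screened in qHTS format on HepG2 cells carrying RealTime-Glo reagents. Compounds were added after a 5 h preincubation, and the luminescent signal from continuous culture was measured repeatedly during 40 h treatment.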

[13] = qHTS RealTime-Glo MT Cell Viability Assay in HEK293 cells - 32 hour (AID 1224868); note: top concentration of the series differs between compounds; nearly all actives have a fitted effect of over 50% in size
Method in brief: (§1)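 Luminescence generated by NanoLuc from substrate produced by living HEK293 cells served as the viability signal. Each value reflects the reading at its stated time point during continuous 40 h compound exposure at 37 C.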

[14] = A CellTox Green Cytotoxicity Assay to monitor cytotoxicity in HEK293 cells - 0 hour (AID 1224869); note: nearly all actives have a fitted effect of over 50% in size
Method in brief: (§2)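 Homogeneous no-lysis format: HEK293 cell suspension mixed with CellTox Green reagent, seeded, incubated 5 h at 37 C/5% CO2, then dosed by pintool with compound in DMSO.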

[15] = qHTS RealTime-Glo MT Cell Viability Assay in HepG2 cells - 40 hour (AID 1224870); note: nearly all actives have a fitted effect of over 50% in size
Method in brief: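 HepG2 cells mixed with RealTime-Glo MT reagents (NanoLuc plus cell-permeant prosubstrate) were seeded at 600 cells/well, incubated 5 h at 37 C/5% CO2, then pinned with compounds in DMSO; nonlytic luminescence tracked viability during 40 h treatment.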

[16] = A CellTox Green Cytotoxicity Assay to monitor cytotoxicity in HEK293 cells - 40 hour (AID 1224871); note: nearly all actives have a fitted effect of over 45% in size
Method in brief: as §2

[17] = qHTS RealTime-Glo MT Cell Viability Assay in HEK293 cells - 16 hour (AID 1224872)
Method in brief: as §1

[18] = biological target: Luciferin 4-monooxygenase (Photinus pyralis) (UniProt P08659); experiment: qHTS assay to identify small molecule inhibitors of firefly luciferase (AID 1224835); note: nearly all actives have a fitted effect of over 25% in size
Method in brief: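 Quantitative HTS format; KM concentrations of both substrates. Purified P. pyralis FLuc activity quantified from luminescence images.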

[19] = qHTS assay to identify small molecule antagonists of the estrogen related receptor signaling pathway with the pleiotropic PPARgamma coactivator (PGC) from Tox21 10K library (AID 1224841; call rule not given here)
Method in brief: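 In the PGC/ERR line, DMSO solutions of test chemicals are pin-delivered to 2,000 cells/well six hours after dispensing. Following eighteen hours' incubation, One-Glo reagent is added and luminescence recorded.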

[20] = qHTS assay to identify small molecule agonists of the estrogen related receptor (ERR) signaling pathway from Tox21 library (AID 1224849; calls by dose curve; note: nearly all actives have a fitted effect of over 15% in size); conditions: ERR reporter cell line, ONE-Glo luciferase, 18 h
Method in brief: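 Reporter cells (ERR, NTP source) treated with Tox21 10K compounds 18 h, 37 C. Readout: ONE-Glo luminescence, 30 min RT.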

Nuclear receptor subfamily 1 group I member 3 (Homo sapiens), sequence (Q14994 whole entry, looked up): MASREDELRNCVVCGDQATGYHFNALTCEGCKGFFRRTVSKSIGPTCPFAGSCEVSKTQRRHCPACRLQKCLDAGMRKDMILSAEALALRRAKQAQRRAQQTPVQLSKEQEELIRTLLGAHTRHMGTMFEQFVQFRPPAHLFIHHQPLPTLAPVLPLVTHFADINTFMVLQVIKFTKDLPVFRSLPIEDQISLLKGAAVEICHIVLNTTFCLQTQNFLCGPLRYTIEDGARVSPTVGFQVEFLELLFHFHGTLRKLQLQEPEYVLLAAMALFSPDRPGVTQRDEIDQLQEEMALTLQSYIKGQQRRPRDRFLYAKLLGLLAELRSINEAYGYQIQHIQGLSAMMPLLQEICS
Thyrotropin receptor (Homo sapiens), sequence (P16473 whole entry, looked up): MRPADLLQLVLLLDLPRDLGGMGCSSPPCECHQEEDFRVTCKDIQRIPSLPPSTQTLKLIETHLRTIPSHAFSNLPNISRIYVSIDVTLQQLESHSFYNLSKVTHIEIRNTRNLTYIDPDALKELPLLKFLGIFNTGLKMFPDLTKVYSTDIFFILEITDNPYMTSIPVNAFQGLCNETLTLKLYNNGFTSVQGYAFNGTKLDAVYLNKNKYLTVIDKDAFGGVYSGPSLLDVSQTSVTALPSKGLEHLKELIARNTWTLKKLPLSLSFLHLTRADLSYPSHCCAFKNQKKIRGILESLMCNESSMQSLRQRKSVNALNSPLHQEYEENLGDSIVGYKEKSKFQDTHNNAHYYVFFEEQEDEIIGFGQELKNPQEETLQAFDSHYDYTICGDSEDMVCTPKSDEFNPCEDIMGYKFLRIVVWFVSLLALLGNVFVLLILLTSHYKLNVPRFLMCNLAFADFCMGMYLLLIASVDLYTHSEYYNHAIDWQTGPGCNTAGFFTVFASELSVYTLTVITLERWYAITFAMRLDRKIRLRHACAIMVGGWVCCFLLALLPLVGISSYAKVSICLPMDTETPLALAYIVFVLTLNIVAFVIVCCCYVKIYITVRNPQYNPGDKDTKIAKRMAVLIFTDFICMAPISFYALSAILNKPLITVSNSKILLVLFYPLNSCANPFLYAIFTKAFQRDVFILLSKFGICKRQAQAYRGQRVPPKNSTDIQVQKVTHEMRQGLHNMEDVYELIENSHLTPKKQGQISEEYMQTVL
Luciferin 4-monooxygenase (Photinus pyralis), sequence (P08659 whole entry, looked up): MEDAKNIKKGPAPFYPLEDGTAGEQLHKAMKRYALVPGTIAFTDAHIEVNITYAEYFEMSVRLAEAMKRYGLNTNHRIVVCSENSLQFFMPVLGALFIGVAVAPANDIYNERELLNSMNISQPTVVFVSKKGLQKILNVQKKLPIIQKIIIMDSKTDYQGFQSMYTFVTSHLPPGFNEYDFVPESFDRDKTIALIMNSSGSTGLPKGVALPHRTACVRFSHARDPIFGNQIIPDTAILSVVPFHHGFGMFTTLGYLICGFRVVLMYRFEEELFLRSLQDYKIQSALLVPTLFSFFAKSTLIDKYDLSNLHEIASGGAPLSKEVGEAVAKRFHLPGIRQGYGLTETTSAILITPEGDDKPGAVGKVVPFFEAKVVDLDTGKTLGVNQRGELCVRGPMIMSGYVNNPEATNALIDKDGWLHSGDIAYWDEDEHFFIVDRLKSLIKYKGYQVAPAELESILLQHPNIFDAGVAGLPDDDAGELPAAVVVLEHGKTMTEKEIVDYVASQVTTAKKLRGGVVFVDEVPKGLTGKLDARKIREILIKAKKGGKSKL

O=NO
Potency [1]: inactive | Potency [2]: inactive | Potency [3]: inactive | Potency [4]: inactive | Potency [5]: inactive | Potency [6]: inactive | outcome [7]: inactive | Potency [8]: inactive | outcome [9]: inactive | outcome [10]: inactive | outcome [11]: inactive | Potency [12]: inactive | Potency [13]: inactive | outcome [14]: inactive | Potency [15]: inactive | Potency [16]: inactive | Potency [17]: inactive

CCCCC1C(=O)N(c2ccccc2)N(c2ccccc2)C1=O
Potency [1]: inactive | Potency [18]: inactive | Potency [2]: inactive | Potency [3]: inactive | Potency [4]: inactive | Potency [5]: inactive | Potency [6]: inactive | Potency [19]: inactive | outcome [7]: inactive | Potency [8]: inactive | outcome [9]: inactive | outcome [10]: inactive | outcome [11]: inactive | activity change, positive = activation ([20]; at 42.5 µM (top of the series)): 2.49% | activity change, positive = activation ([20]; at 92.4 µM (top of the series)): -34.5% and -44.9% | Potency [12]: inactive | Potency [13]: inactive | outcome [14]: inactive | Potency [15]: inactive | Potency [16]: inactive | Potency [17]: inactive

CCC1(c2ccccc2)C(=O)NCNC1=O
Potency [1]: inactive | Potency [18]: inactive | Potency [2]: inactive | Potency [3]: inactive | Potency [4]: inactive | Potency [5]: inactive | Potency [6]: inactive | outcome [7]: inactive | Potency [8]: inactive | outcome [9]: inactive | outcome [11]: inactive | Potency [12]: inactive | Potency [13]: inactive | outcome [14]: inactive | Potency [15]: inactive | Potency [16]: inactive | Potency [17]: inactive

O=C(O)c1[nH]n(-c2ccc(S(=O)(=O)O)cc2)c(=O)c1N=Nc1ccc(S(=O)(=O)O)cc1
Potency [1]: 26.6 µM (active) and 27.4 µM (active) and 28.6 µM (active) | Potency [18]: inactive | Potency [2]: 30.7 µM (active) and 45.4 µM (active) | Potency [3]: 48.7 µM (active) and 28.6 µM (active) | Potency [4]: inactive | Potency [5]: inactive | Potency [6]: 27.4 µM (active) and 45.4 µM (active) | outcome [7]: inactive | Potency [8]: inactive | outcome [10]: inactive | outcome [11]: inactive | Potency [12]: inactive | Potency [13]: inactive | outcome [14]: inactive | Potency [15]: inactive | Potency [16]: inactive | Potency [17]: inactive

O=C(O)CCCCCCCC(=O)O
Potency [1]: inactive | Potency [18]: inactive | Potency [2]: inactive | Potency [3]: inactive | Potency [4]: inactive | Potency [5]: inactive | Potency [6]: inactive | outcome [7]: inactive | Potency [8]: inactive | outcome [9]: inactive | outcome [11]: inactive | Potency [12]: inactive | Potency [13]: inactive | outcome [14]: inactive | Potency [15]: inactive | Potency [16]: inactive | Potency [17]: inactive

Nc1ccn([C@H]2CC[C@@H](CO)O2)c(=O)n1
Potency [1]: inactive | Potency [18]: inactive | Potency [2]: inactive | Potency [3]: inactive | Potency [6]: inactive | outcome [7]: inactive | Potency [8]: inactive | outcome [9]: inactive | outcome [11]: inactive | Potency [12]: inactive | Potency [13]: inactive | outcome [14]: inactive | Potency [15]: inactive | Potency [16]: inactive | Potency [17]: inactive

CC(C)(Oc1ccc(C2CC2(Cl)Cl)cc1)C(=O)O (configuration not stated)
Potency [1]: inactive | Potency [18]: inactive | Potency [2]: inactive | Potency [3]: inactive | Potency [4]: inactive | Potency [5]: inactive | Potency [6]: inactive | outcome [7]: inactive | Potency [8]: inactive | outcome [9]: inactive | outcome [10]: inactive | outcome [11]: inactive | Potency [12]: inactive | Potency [13]: inactive | outcome [14]: inactive | Potency [15]: inactive | Potency [16]: inactive | Potency [17]: inactive
